Assay outcomes: PubChem, National Center for Advancing Translational Sciences (NCATS)
TSHR antag = antagonists of human thyroid stimulating hormone receptor | 0.2% of 330,000 active | P16473 | activity change, negative = inhibition, % at 11.5 µM | TSHR-expressing cells, TSH-stimulated cAMP HTRF, 2 h; active compounds read low;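 active = activity change below a set negative limit, meaning inhibition stronger than a set level, cut at about -70% in these data; inconclusive = activity change between two set negative limits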
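Read-out is FRET at 665 nm (cryptate excitation 337 nm) from a cryptate-tagged anti-cAMP antibody, competed by cell cAMP against cAMP-d2. Compounds are tested on freshly harvested TSHR cells challenged with 4nM TSH (EC80) for 2 hours at 37 deg C.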
B2AR arrestin = beta2AR (human) beta-arrestin recruitment activity; P07550; beta-arrestin recruitment to beta2AR, cell-based reporter; Potency, µM (highest dose often 46.1 µM), actives largely listed as activators; 0.02% of 330,000 active; AID 492947; also: nearly all actives have a fitted effect of over 65% in size
Target sequence (P07550 whole entry, looked up): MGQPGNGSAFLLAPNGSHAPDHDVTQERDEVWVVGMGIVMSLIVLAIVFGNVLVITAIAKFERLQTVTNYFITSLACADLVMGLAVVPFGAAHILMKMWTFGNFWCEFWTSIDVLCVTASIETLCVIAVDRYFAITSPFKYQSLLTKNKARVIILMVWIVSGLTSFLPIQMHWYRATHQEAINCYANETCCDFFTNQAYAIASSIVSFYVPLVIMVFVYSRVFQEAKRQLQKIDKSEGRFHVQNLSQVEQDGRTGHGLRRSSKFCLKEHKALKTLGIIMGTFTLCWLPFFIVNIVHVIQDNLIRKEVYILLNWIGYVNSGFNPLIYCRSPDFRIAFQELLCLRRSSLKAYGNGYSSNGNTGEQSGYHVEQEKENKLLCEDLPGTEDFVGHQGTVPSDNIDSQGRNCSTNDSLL
RORg inh = ROR gamma (mouse) transcription inhibition; P51450; Potency, µM (titrated, usually from 53.6 µM), actives largely listed as inhibitors; 5.4% of 310,000 active; Drosophila S2 Gal4-RORgamma UAS-luciferase reporter, 20 h; also: nearly all actives have a fitted effect of over 60% in size
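Drosophila Schneider cells stably carrying a metallothionein-driven Gal4 DBD–ROR gamma fusion and a UAS-Photinus luciferase reporter were exposed to compound for 1 hr, then induced with copper sulfate (700 uM final) for 20 hr at ambient temperature before luminescence reading.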
ELG1 DNA repair = blocks ELG1-dependent DNA repair in HEK293T cells; HEK293T ELG1-luciferase reporter, luminescence, 16 h; DNA damage induced by 5-fluorouridine; Potency, µM (highest dose often 46.1 µM), usual class: inhibitors; 2.3% of 330,000 active; AID 504467; also: nearly all actives have a fitted effect of over 55% in size
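Quantitative HTS, concentration-response format. 2,000 cells/well co-treated with 5-fluorouridine and compound, 16 hr in 5% CO2 at 37 °C; ONE-Glo luminescence read after 30 min.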
VP16 counter = Gal4-VP16 reporter inhibition counter-screen; Drosophila S2 Gal4-VP16 UAS-luciferase, luminescence, 20 h; Potency, µM (top dose mostly 53.6 µM), most hits filed as inhibitors; 3.5% of 310,000 active;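 also: Gal4-VP16 expression switched on by copper sulfate through the metallothionein promoter; nearly all actives have a fitted effect of over 50% in size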
Hits are given with their value; – = inactive; ? = inconclusive; · = no result given; [ ] = dose if it differs, or a comment. An excerpt weighted towards active compounds, which were near 7.5% of everything screened. Unless noted, calls follow the shape of the dose curve; as a rule, active = well fitted curve in the direction sought with a large enough effect; inconclusive = small, poorly fitted or top-dose-only effect, or another doubt; inactive = no such curve, though single readings can be large; an effect the other way counts as inactive or inconclusive.

SMILES	TSHR antag	B2AR arrestin	RORg inh	ELG1 DNA repair	VP16 counter
N#Cc1ccccc1NC(=O)COC(=O)c1c[nH]c2ccccc12	–	–	·	–	·
Cc1ccccc1NC(=S)NC(=O)c1cc(-c2ccccc2)nc2ccccc12	–	–	1.78µM	–	3.98µM
COc1ccc(-n2c(SCC(=O)Nc3cccc(C(=O)O)c3)nnc2-c2ccco2)cc1	–	–	–	–	–
S=C(Nc1ccc(Oc2ccccc2)cc1)NC1CCCCCC1	–	–	1.8µM	–	3.2µM
Cn1c(COc2ccc(Br)cc2)nnc1SC1CCc2ccccc2C1=O (stereo unspecified)	–	–	22.4µM	?	?
COc1ccc(OCC(=O)Nn2c(-c3ccc(OC)cc3)nc3ccccc3c2=O)cc1	–	–	?	–	10µM
CCCc1cc(=O)[nH]c(SCC(=O)Nc2sccc2C#N)n1	–	–	·	–	·
COc1ccccc1N/C=C/c1onc(C)c1[N+](=O)[O-]	–	–	11µM	?	?
CC1CCc2sc(NC(=S)NC(=O)c3ccccc3)c(C#N)c2C1 (stereo unspecified)	–	–	14.1µM	?	?
COc1cc(-c2cc(C(=O)NCc3ccco3)c3ccccc3n2)cc(OC)c1OC	–	–	–	13µM	–
COc1ccc2nc(Nc3ccc4c(c3)OCO4)sc2c1	–	–	–	?	?
O=C(COc1ccccc1Br)c1ccc2c(c1)OCO2	–	–	·	?	·
O=C(c1ccc(Cn2c(=O)[nH]c3ccsc3c2=O)cc1)N1CCN(c2ccccc2)CC1	–	–	?	?	–
COCCNC(=S)NNC(=O)c1cc(-c2cccnc2)nc2ccccc12	–	–	13µM	–	?
C/C=C(\C)C(=O)O[C@H]1C[C@@]2(C)CCC(C(C)C)C2(O)CC[C@@]1(C)O (stereo partly specified)	·	·	–	·	–
Cc1cc(C(=O)NCCN2CCN(c3cccc(Cl)c3)CC2)n(-c2ccccc2)n1	–	–	–	8.2µM	–
Cc1cc(Cl)ccc1OCC(=O)NCCOc1nc(N2CCOCC2)nc(N2CCOCC2)n1	–	–	–	10.3µM	–
O=C(O)c1ccc(CN2C(=O)CSC2=S)cc1	–	–	10µM	–	?
CCNc1ncc2nc(-c3cccs3)c(=O)n(CCc3ccccc3)c2n1	·	·	–	·	–
CN(C)c1cccc(C(=O)NNC(=S)NC2CC3CCC2C3)c1 (stereo unspecified)	–	–	4µM	?	–
CCCCOC(=O)Nc1ccc(S(=O)(=O)Nc2onc(C)c2C)cc1	–	–	–	–	–
CCOC(=O)C1CCCN(C(=S)Nc2ccc(C)cc2C)C1 (stereo unspecified)	–	–	11µM	–	?
COc1ccccc1/C=N/NC(=O)c1ccccc1NS(=O)(=O)c1ccc(C)cc1	–	–	12.6µM	–	?
COCCCNC(=O)CCN1N=C(c2ccccc2)CCC1=O	–	–	–	–	–
COc1ccccc1N1CCN(C(=O)Nc2ccc([N+](=O)[O-])cc2)CC1	–	–	?	14.6µM	–
SMILES	TSHR antag	B2AR arrestin	RORg inh	ELG1 DNA repair	VP16 counter
NS(=O)(=O)c1ccc(CCNC(=O)COC(=O)CC(c2ccccc2)c2ccccc2)cc1	–	–	–	21µM	–
CC(C)NC(=O)c1ccc2c(c1)N(CC(=O)Nc1ccccc1F)C(=O)C(C)(C)O2	–	–	–	?	–
Cc1c(Cl)cccc1NC(=S)NCCCN(C)C	–	–	–	–	–
COc1cccc(C(=O)O/N=C(\N)c2ccc(C)cc2)c1	–	–	–	?	–
COc1ccc(CCN2C(=S)NC3CC2(C)Oc2ccc([N+](=O)[O-])cc23)cc1OC (stereo unspecified)	–	–	16µM	26µM	?
COc1cccc(CS(=O)(=O)c2nnnn2-c2ccccc2)c1	·	·	7.1µM	·	–
CC(C)C(=O)Nc1cccc(NC(=O)c2cccc([N+](=O)[O-])c2)c1	–	–	–	?	–
O=C(CCSc1nc(-c2ccc3c(c2)OCO3)cc(C(F)(F)F)n1)NCc1ccccc1	–	–	–	?	–
Cc1ccc(NC(=S)NCCN2CCOCC2)cc1C	–	–	11µM	?	–
Cc1[nH]n(-c2ccccc2)c(=O)c1/C=N/n1c(C)nc2ccccc2c1=O	–	–	5.6µM	–	?
COCCNC(=O)c1c[nH]c2ccc(S(=O)(=O)N3CCc4ccccc43)cc2c1=O	–	–	?	10µM	–
CCOc1cc(N2CCOCC2)c(OCC)cc1NC(=O)CN1C(=O)NC2(CCCCC2)C1=O	–	–	·	?	·
CCn1c(C(=O)N2CCCC(C(=O)O)C2)cc2sccc21 (stereo unspecified)	–	–	–	–	–
COc1ccc(/C=N/n2c(-c3ccccc3)n[nH]c2=S)cc1	–	–	5.62µM	–	4.47µM
O=C(O)CCC(=O)NNC(=O)c1cccc(Br)c1	–	–	–	–	–
COc1ccccc1N(Cc1ccccc1)S(=O)(=O)c1cccc(C(=O)Nc2cc(C)ccn2)c1	–	–	6.3µM	?	10µM
CCOc1ccc(Cc2n[nH]c(=S)n2N)cc1	–	–	–	–	–
CC(C)(C)c1cc(NC(=O)CCl)n(-c2ccccc2)n1	–	–	?	–	?
COCCn1cc(C(=S)N2CCCCC2)c2ccccc21	–	–	15.8µM	–	?
CCC(=O)NNC(=O)CSc1nnc(-c2ccccc2)c(-c2ccccc2)n1	–	–	–	–	–
COC(=O)c1ccc2c(=O)n(Cc3ccc4c(c3)OCO4)c(=S)[nH]c2c1	–	–	2.5µM	–	3.5µM
O=C(Cc1c(Cl)cccc1Cl)OCC(=O)N1CCN(C(=O)c2ccco2)CC1	–	–	–	–	–
COc1cc(-c2nc(-c3cccc(C)c3)no2)cc(OC)c1OC	–	–	–	18µM	–
CSCc1nnc(NC(=O)c2ccc(S(=O)(=O)N(C)C)cc2)o1	–	–	2µM	?	5µM
CN(C)/N=C/c1ccc(Sc2ccc([N+](=O)[O-])cc2[N+](=O)[O-])o1	–	–	?	?	?
SMILES	TSHR antag	B2AR arrestin	RORg inh	ELG1 DNA repair	VP16 counter
CC(C)(C)NC(=O)COC(=O)CCC(=O)c1cccs1	–	–	–	–	–
c1ccc(CSc2nc3ncncc3[nH]2)cc1	–	–	–	–	–
CC(=O)N/C(=C\c1ccccc1)C(=O)OCc1cc(C)ccc1C	–	–	–	–	–
O=C(NN=C1C2CC3CC(C2)CC1C3)c1cccs1	–	–	–	?	–
CCN(CC)c1ccc(Nc2cc3n(c(=O)n2)CCc2cc(OC)c(OC)cc2-3)cc1	–	–	–	5.17µM	–
CCOc1cccc(/C=N/NC(=S)Nc2cc(S(=O)(=O)N3CCOCC3)ccc2N2CCOCC2)c1O	–	–	?	5.8µM	10µM
O=C(NC(=S)N1CCN(Cc2ccccc2)CC1)c1ccco1	–	?	0.891µM	–	3.55µM
CCCCn1c(CCC)nc([N+](=O)[O-])c1Sc1ccc(Cl)cn1	–	–	?	?	10µM
